Test results from PubChem BioAssay (NCI).
Compounds without any hit were thinned out: in the full panel of roughly 83,000, 20% have a hit.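 The endpoint reported here, percent growth, reads 100 for growth as untreated, 0 for no net growth and -100 for all cells dead.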 A number with no mark means an inactive call. The source made the active and inactive calls. How the source made its calls: active means growth percent below 10; inactive means the rest.

Key:
Test in all cases: NCI-60 one-dose screen, 48 h (100 = growth as untreated, 0 = no growth, -100 = all killed)
Settings in all cases: 10 µM unless noted
NCI-H23 lung = tested on: NCI-H23 lung
NCI-H226 lung = tested on: NCI-H226 lung
NCI-H322M lung = tested on: NCI-H322M lung
HOP-62 NSCLC = tested on: HOP-62 NSCLC
NCI-H460 lung = tested on: NCI-H460 lung
HOP-92 NSCLC = tested on: HOP-92 NSCLC
NCI-H522 lung = tested on: NCI-H522 lung
A549/ATCC NSCLC = tested on: A549/ATCC NSCLC
786-0 renal = tested on: 786-0 renal
COLO 205 colon = tested on: COLO 205 colon

SMILES	growth (NCI-H23 lung)	growth (NCI-H226 lung)	growth (NCI-H322M lung)	growth (HOP-62 NSCLC)	growth (NCI-H460 lung)	growth (HOP-92 NSCLC)	growth (NCI-H522 lung)	growth (A549/ATCC NSCLC)	growth (786-0 renal)	growth (COLO 205 colon)
CN1CCN(c2nc(C3=C(c4c[nH]c5ccccc45)C(=O)NC3=O)c3ccccc3n2)CC1	70.1%	73.8%	29.2%	44.3%	87.5%	80.7%	68%	51.7%	92.8%	-2.65% (active)
CC1(COc2ccc3c(c2)ncn3-c2ccc3cccc(N4CCC(N)CC4)c3n2)COC1	20.6%	19.9%	41.1%	2.15% (active)	-33% (active)	63.3%	-36.9% (active)	-35.2% (active)	-33.2% (active)	-66.5% (active)
COCCN1CCN(Cc2ccc(-c3n[nH]c4c3C(=O)c3c(NC(=O)NN5CCOCC5)cccc3-4)cc2)CC1	-33.7% (active)	6.04% (active)	-13.1% (active)	-30.7% (active)	-68.7% (active)	39.7%	-34.1% (active)	-42.4% (active)	5.39% (active)	-64.5% (active)
CCN1CCN(c2nc(C)cc(N(CCCNc3ccnc4cc(Cl)ccc34)Cc3ccc4c(c3)OCO4)n2)CC1	46%	61%	-11.1% (active)	-42.1% (active)	-6.13% (active)	-33.9% (active)	-43.1% (active)	5.33% (active)	-85.8% (active)	-78.6% (active)
CN1CCN(Cc2ccc(NC(=O)c3[nH]ncc3Nc3ncnc4sc5c(c34)CCCC5)cc2)CC1	-63.7% (active)	-51.9% (active)	-50.8% (active)	-72% (active)	-62.2% (active)	-21.1% (active)	-76.1% (active)	-58.2% (active)	-92.2% (active)	-93% (active)
CCN(CC)c1cc2oc3cc(N)cc(=N)c-3nc2cc1C	13.9%	84.9%	91.7%	65.3%	74.6%	82.1%	43.4%	26.1%	62.6%	20.8%
COc1cc(NCCN(CC(C)C)CC(C)C)c2ncc(C)cc2c1	42%	90.5%	82.9%	51.5%	60.4%	132%	73.2%	31.7%	91.3%	49.6%
